# Data: the supplement of paper PMC6331611
# Several values for one entry are separate records, joined by “and”; a condition that tells them apart may be missing. Equal values may be shown once. ± gives the standard deviation of the averaged measurements. The full ranking holds about 1,600 compounds; the median of “normalized growth (OD600, IQM-normalized) in LPM” is about 1, and the lowest 2% start at about 0.014. This excerpt belongs to a sample that is enriched for the lowest values.
# Test system: Salmonella enterica serovar Typhimurium SL1344
# Assay: normalized growth (OD600, IQM-normalized) in LPM (fraction of plate interquartile mean); higher = more bacterial growth (less inhibition)
# Conditions: LPM pH 5.8; 10 µM; 16 h
row,Structure (SMILES),normalized growth
1,CC(=O)Nc1ccc(OC(C)=O)cc1,1.05 ± 0.08
2,CCC1=C(C)CN(C(=O)NCCc2ccc(S(=O)(=O)NC(=O)N[C@H]3CC[C@H](C)CC3)cc2)C1=O,0.926 ± 0.053
3,N[C@@H](Cc1ccc(O)cc1)C(=O)O,0.979 ± 0.02
4,C/C=C(/C(=C/C)c1ccc(O)cc1)c1ccc(O)cc1,1.04 ± 0.035
5,COc1ccc2cc(C(C)C(=O)O)ccc2c1 (stereo not drawn),1.07 ± 0.032
6,CC(=O)OC1CC2CCC1(C)C2(C)C (stereo not drawn),1.21 ± 0.048
7,Cc1cc(C2CCCCC2)n(O)c(=O)c1,0.183 ± 0.014
8,CCNC(=O)/C=C/c1cccc(Br)c1,1.08 ± 0.035
9,OCc1ccccc1O,1.05 ± 0.04
10,Clc1ccccc1CN1CCc2sccc2C1,1.02 ± 0.037
11,O=C(O)P(=O)(O)O,0.953 ± 0.027
12,CCCCCCOc1ccccc1C(N)=O,1.01 ± 0.048
13,CC(C)(O)c1ccccc1CC[C@@H](SCC1(CC(=O)O)CC1)c1cccc(/C=C/c2ccc3ccc(Cl)cc3n2)c1,1 ± 0.023
14,CCOC(=O)COc1ccc2c(=O)cc(-c3ccccc3)oc2c1,1.01 ± 0.035
15,CC1CCc2c(N3CCC(O)CC3)c(F)cc3c(=O)c(C(=O)O)cn1c23 (stereo not drawn),0.0179 ± 0.013
16,OC[C@@H](O)[C@@H](O[C@@H]1O[C@H](CO)[C@H](O)[C@H](O)[C@H]1O)[C@H](O)[C@@H](O)CO,0.98 and 0.904
17,O=C(OOC(=O)c1ccccc1)c1ccccc1,1.08 ± 0.046
18,N#Cc1ccc2c(c1)N(CCCN1CCC(O)CC1)c1ccccc1S2,1.09 ± 0.035
19,C[C@H]1O[C@H](O[C@H]2[C@H](O)[C@@H](O)[C@@H](O[C@H]3[C@H](O)[C@@H](O)C(O)O[C@@H]3CO)O[C@@H]2CO)[C@H](O)[C@@H](O)[C@@H]1N[C@H]1C=C(CO)[C@@H](O)[C@H](O)[C@H]1O (stereo partly drawn),1.07 ± 0.011
20,CC(S)C(=O)NCC(=O)O (stereo not drawn),0.982 ± 0.071

row,Structure (SMILES),normalized growth
1,O=C(O)c1cn(C2CC2)c2cc(N3CCNCC3)c(F)cc2c1=O,0.0145 ± 0.0063
2,CCC(=O)OCC(=O)[C@@]1(OC(=O)CC)[C@H](C)CC2C3C([C@@H](O)C[C@@]21C)[C@@]1(C)C=CC(=O)C=C1C[C@H]3Cl (stereo partly drawn),1.03 ± 0.019
3,C[C@@H]1NC(=O)[C@@H](N)CNC(=O)[C@H](C2CCNC(=N)N2)NC(=O)/C(=C/NC(N)=O)NC(=O)[C@H](CNC(=O)CC(N)CCCN)NC1=O.N=C1NCC[C@H]([C@@H]2NC(=O)/C(=C/NC(N)=O)NC(=O)[C@H](CNC(=O)C[C@@H](N)CCCN)NC(=O)[C@H](CO)NC(=O)[C@@H](N)CNC2=O)N1,0.985 ± 0.046
4,COC(=O)Nc1nc2cc(Sc3ccccc3)ccc2[nH]1,0.987 ± 0.024
5,CCn1nc(C(=O)O)c(=O)c2cc3c(cc21)OCO3,0.00789 ± 0.00035
6,CS(=O)(=O)c1ccc([C@@H](O)[C@@H](CF)NC(=O)C(Cl)Cl)cc1,0.0094 ± 0.00019
7,Nc1nc(Cl)nc2c1ncn2[C@@H]1O[C@H](CO)[C@@H](O)[C@@H]1F,1.11 ± 0.025
8,C=COCC(F)(F)F,0.991 ± 0.044
9,O=[N+]([O-])c1ccc(O)c2ncccc12,0.00762 ± 0.00015
10,COc1c(N2C[C@@H]3CCCN[C@@H]3C2)c(F)cc2c(=O)c(C(=O)O)cn(C3CC3)c12,0.0131 ± 0.0045
11,C[C@@H]1CN(c2c(F)c(N)c3c(=O)c(C(=O)O)cn(C4CC4)c3c2F)C[C@H](C)N1,0.0193 ± 0.0046
12,CCOC(=O)c1ccc(O)cc1,1.02 ± 0.045
13,C[C@@H]1CN(c2c(F)c(F)c3c(=O)c(C(=O)O)cn(C4CC4)c3c2F)C[C@H](C)N1,0.0487 ± 0.0099
14,CO/N=C(\C(=O)N[C@@H]1C(=O)N2C(C(=O)O)=C(COC(C)=O)CS[C@H]12)c1csc(N)n1,0.0479 ± 0.0089
15,C=NC(C(=O)NC1C(=O)N2C1SC(C)(C)C2C(=O)O)c1ccccc1 (stereo not drawn),0.913 ± 0.058
16,COCC1=C(C(=O)OC(C)OC(=O)OC(C)C)N2C(=O)[C@@H](NC(=O)/C(=N\OC)c3csc(N)n3)[C@H]2SC1 (stereo partly drawn),1.034 ± 0.0056
17,COc1cc([C@@H]2c3cc4c(cc3[C@@H](O[C@@H]3O[C@@H]5CO[C@@H](c6cccs6)O[C@H]5[C@H](O)[C@H]3O)[C@H]3COC(=O)[C@H]23)OCO4)cc(OC)c1O,0.882 ± 0.027
18,CC1(C)S[C@@H]2[C@H](NC(=O)[C@H](C(=O)O)c3ccsc3)C(=O)N2[C@H]1C(=O)O,1.01 ± 0.022
19,OCCN1C[C@H](O)[C@@H](O)[C@H](O)[C@H]1CO,0.993 ± 0.016
20,CC(=O)Nc1ccc(S(=O)(=O)c2ccc(NC(C)=O)cc2)cc1,0.889 ± 0.067

row,Structure (SMILES),normalized growth
1,CC(C)C[C@@H]1NC(=O)[C@H](CCCN)NC(=O)[C@H](C(C)C)NC(=O)[C@H](Cc2ccc(O)cc2)N[C@@H](CCC(=O)O)C(=O)N[C@@H](CC(N)=O)C(=O)[C@@H](Cc2ccccc2)NC(=O)[C@H](Cc2ccccc2)NC(=O)[C@@H]2CCCN2C(=O)[C@@H](Cc2ccccc2)NC1=O,0.992 ± 0.1
2,CCOC(=O)OC(C)OC1=C(C(=O)Nc2ccccn2)N(C)S(=O)(=O)c2ccccc21 (stereo not drawn),1.04 ± 0.05
3,CO/N=C1\CN(c2nc3c(cc2F)c(=O)c(C(=O)O)cn3C2CC2)CC1CN (stereo not drawn),0.0206 ± 0.00035
4,CC(=O)OC/C=C(C)/C=C/C=C(C)/C=C/C1=C(C)CCCC1(C)C,0.905 ± 0.06
5,CO[C@@]1(NC(=O)C2SC(=C(C(N)=O)C(=O)O)S2)C(=O)N2C(C(=O)O)=C(CSc3nnnn3C)CS[C@@H]21 (stereo partly drawn),0.00904 ± 0.00015
6,CO/N=C(\C(=O)N[C@@H]1C(=O)N2C(C(=O)O)=C(C[N+]3(C)CCCC3)CS[C@H]12)c1csc(N)n1,0.0232 ± 0.0056
7,CC(=O)OCC(=O)[C@@]1(O)[C@@H](C)C[C@H]2[C@@H]3CCC4=CC(=O)C=C[C@]4(C)[C@@]3(F)[C@@H](O)C[C@@]21C,1.01 ± 0.033
8,OC[C@H]1O[C@H](O[C@H]2[C@H](O)[C@@H](O)C(O)O[C@@H]2CO)[C@H](O)[C@@H](O)[C@@H]1O (stereo partly drawn),1.06 ± 0.12
9,Nc1ncn([C@@H]2O[C@H](CO)[C@@H](O)[C@H]2O)c(=O)n1,0.0134 ± 0.00024
10,CO[C@H]1C[C@@H]2CC[C@@H](C)[C@@](O)(O2)C(=O)C(=O)N2CCCC[C@H]2C(=O)O[C@H]([C@H](C)C[C@@H]2CC[C@@H](O)[C@H](OC)C2)CC(=O)[C@H](C)/C=C(\C)[C@@H](O)[C@@H](OC)C(=O)[C@H](C)C[C@H](C)/C=C/C=C/C=C/1C,0.964 ± 0.048
11,CC(C)CCCC(C)N (stereo not drawn),1.05 ± 0.09
12,CCn1cc(C(=O)O)c(=O)c2cc(F)c(N3CCN(C)CC3)cc21,0.0116 ± 0.00051
13,CCOC(=O)CCC(=O)O[C@H]1[C@H](O[C@@H]2[C@@H](C)[C@H](O[C@H]3C[C@@](C)(OC)[C@@H](O)[C@H](C)O3)[C@@H](C)C(=O)O[C@H](CC)[C@@](C)(O)[C@H](O)[C@@H](C)C(=O)[C@H](C)C[C@@]2(C)O)O[C@H](C)C[C@@H]1N(C)C,1.14 ± 0.045
14,C[C@]12CC[C@@H]3c4ccc(OC(=O)c5ccccc5)cc4CC[C@H]3[C@@H]1CC[C@@H]2O,0.779 ± 0.061
15,CCN(CC)C(=O)/C(C#N)=C/c1cc(O)c(O)c([N+](=O)[O-])c1,0.924 ± 0.023
16,CC(NCCC(c1ccccc1)c1ccccc1)c1ccccc1 (stereo not drawn),0.976 ± 0.038
17,C[C@@H]1CC2C3C[C@H](F)C4=CC(=O)C=C[C@]4(C)[C@@]3(F)[C@@H](O)C[C@]2(C)[C@@]1(O)C(=O)COC(=O)C(C)(C)C (stereo partly drawn),1.04 ± 0.12
18,CO[C@H]1/C=C/O[C@@]2(C)Oc3c(C)c(O)c4c(O)c(c5c(nc6cc(C)ccn65)c4c3C2=O)NC(=O)/C(C)=C\C=C\[C@H](C)[C@H](O)[C@@H](C)[C@@H](O)[C@@H](C)[C@H](OC(C)=O)[C@@H]1C,0.0104 ± 0.00017
